Measured values taken from the supplement of paper PMC10849652.
Of roughly 7,900 targets only a part is listed; those with a hit were picked by preference. About 0.6% of all pairs of compound and target were hits.

What was measured:
Test in all cases: log2 fold change, soluble protein after heating vs DMSO (PISA); higher = thermal stabilisation; K562 cells, 10 uM, 30 min; active = over 0.2 and 3.5 SD of the protein, either way, in both replicates (recomputed)
[1] = compound: C1=CC=C(C=C1)[C@H](COC2=CC3=C(C=C2)NC(=O)N3)NC(=O)C4=CC=CN(C4=O)CC5=CC(=C(C=C5)F)F
Method in brief: (§1)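 Values are thermal stability changes relative to control samples and are taken from duplicates. They are stated as log2 fold changes. Before quantification by TMTpro 16plex LC-MS/MS with equalised channel sums, K562 cells at 2×10^6 cells/mL were treated with 10 μM compound for 30 min, heated in aliquots for 3 min across 48°C-58°C, pooled, extracted in PBS with 0.5% NP-40 at 4°C, and centrifuged at 21,000xg for 90 min to give the soluble supernatant.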

[2] = compound: CC1=C(SC2=C1C(=N[C@H](C3=NN=C(N32)C)CC(=O)N)C4=CC=C(C=C4)Cl)C
Method in brief: as §1

[3] = compound: CC1=C2C(=CC=C1)N=C(N(C2=O)C3=CC=CC=C3C)CN4C=NC5=C(N=CN=C54)N
Method in brief: as §1

[4] = compound: Cc1sc2c(c1C)C(c1ccc(Cl)cc1)=N[C@@H](CC(=O)OC(C)(C)C)c1nnc(C)n1-2
Method in brief: as §1

[5] = compound: c1ccc([C@@H]2C[C@H]2NC2CCNCC2)cc1
Method in brief: as §1

Measured: log2 fold change

SCAF8 isoform 2 (UniProt Q9UPN6)
Chain of UniProt Q9UPN6 (Q9UPN6 whole entry, looked up): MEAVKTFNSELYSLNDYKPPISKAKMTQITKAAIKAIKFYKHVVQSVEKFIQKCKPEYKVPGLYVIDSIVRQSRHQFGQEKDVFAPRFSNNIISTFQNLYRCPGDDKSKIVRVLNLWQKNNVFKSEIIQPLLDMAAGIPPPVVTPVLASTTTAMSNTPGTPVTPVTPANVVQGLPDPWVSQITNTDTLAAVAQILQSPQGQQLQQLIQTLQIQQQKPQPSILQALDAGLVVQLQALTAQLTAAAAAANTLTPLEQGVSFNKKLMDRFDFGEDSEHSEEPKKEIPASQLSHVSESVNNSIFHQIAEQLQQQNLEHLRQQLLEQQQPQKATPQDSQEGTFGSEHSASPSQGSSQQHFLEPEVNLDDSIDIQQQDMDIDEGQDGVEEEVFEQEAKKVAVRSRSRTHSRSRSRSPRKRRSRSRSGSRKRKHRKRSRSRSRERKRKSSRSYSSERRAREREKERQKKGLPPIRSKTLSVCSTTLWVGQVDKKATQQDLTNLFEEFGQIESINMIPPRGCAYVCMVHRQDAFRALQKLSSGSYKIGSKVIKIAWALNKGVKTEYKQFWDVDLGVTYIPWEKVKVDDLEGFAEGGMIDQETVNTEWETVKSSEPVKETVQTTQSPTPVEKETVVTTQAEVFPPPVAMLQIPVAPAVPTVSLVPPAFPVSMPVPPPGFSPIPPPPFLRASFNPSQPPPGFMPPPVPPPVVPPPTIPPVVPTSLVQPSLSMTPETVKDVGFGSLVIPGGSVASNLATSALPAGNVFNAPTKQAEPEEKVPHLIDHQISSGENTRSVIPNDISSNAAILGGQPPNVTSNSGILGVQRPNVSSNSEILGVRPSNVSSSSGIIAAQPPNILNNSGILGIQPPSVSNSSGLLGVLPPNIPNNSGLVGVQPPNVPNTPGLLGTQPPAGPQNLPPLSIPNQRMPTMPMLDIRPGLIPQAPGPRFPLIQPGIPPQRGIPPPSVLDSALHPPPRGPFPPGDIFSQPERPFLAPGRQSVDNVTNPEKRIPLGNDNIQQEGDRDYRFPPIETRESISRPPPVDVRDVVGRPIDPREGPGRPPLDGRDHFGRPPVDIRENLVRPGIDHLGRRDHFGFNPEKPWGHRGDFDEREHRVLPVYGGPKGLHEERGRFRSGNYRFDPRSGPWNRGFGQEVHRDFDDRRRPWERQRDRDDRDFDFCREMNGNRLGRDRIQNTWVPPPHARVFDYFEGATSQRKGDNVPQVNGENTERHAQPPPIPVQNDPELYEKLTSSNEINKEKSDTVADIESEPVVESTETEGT
inactive: [1] -0.072 | [2] 0.099 | [3] 0.254 | [4] -0.016 | [5] 0.012

SHCBP1 (UniProt Q8NEM2)
Chain of UniProt Q8NEM2 (Q8NEM2 whole entry, looked up): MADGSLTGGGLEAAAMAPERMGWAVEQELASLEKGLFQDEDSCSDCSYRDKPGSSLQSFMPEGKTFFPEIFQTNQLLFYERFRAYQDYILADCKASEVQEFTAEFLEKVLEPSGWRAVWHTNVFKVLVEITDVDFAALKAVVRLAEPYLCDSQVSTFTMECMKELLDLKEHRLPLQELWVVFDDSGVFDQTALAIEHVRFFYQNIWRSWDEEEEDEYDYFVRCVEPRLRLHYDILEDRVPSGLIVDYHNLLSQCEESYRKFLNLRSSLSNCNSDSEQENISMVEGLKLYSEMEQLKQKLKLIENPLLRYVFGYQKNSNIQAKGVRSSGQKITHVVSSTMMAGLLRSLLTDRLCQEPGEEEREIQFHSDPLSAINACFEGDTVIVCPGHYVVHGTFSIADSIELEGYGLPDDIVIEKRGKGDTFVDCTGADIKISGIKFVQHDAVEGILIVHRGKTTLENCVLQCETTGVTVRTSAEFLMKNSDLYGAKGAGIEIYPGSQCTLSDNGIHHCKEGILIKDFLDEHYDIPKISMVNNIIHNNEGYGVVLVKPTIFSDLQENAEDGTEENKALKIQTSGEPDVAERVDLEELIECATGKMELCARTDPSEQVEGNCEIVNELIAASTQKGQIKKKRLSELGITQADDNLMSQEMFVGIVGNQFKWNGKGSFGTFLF
inactive: [1] 0.018 | [2] -0.176 | [3] 0.138 | [4] -0.089 | [5] -0.056

RETSAT (UniProt Q6NUM9)
Chain of UniProt Q6NUM9 (Q6NUM9 whole entry, looked up): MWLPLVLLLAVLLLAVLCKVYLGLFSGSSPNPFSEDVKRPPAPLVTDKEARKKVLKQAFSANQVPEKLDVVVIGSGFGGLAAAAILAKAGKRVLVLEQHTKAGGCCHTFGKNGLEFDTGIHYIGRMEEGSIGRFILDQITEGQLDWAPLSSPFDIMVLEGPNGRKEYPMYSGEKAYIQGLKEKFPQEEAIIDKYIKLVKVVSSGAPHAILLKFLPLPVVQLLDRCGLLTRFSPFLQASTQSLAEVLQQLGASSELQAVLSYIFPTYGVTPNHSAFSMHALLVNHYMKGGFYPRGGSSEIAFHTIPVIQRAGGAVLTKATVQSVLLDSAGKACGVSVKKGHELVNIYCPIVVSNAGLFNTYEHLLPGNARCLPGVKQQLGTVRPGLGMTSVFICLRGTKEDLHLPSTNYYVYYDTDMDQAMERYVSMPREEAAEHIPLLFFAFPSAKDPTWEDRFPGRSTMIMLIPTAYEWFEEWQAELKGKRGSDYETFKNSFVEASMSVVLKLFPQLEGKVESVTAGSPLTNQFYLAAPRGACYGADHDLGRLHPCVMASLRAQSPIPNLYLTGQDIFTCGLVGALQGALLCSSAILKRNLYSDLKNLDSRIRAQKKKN
inactive: [1] 0.028 | [2] 0.114 | [3] 0.119 | [4] -0.15 | [5] 0.042
